Only a selection was taken, and hits are over-represented in it overall.
Vaccinia mCherry – vaccinia inhibition (mCherry reporter); Vaccinia virus mCherry reporter infection, fluorescence; Potency, µM (titrated, usually from 36.5 µM), without a hit: at the highest dose activity change, negative = inhibition, usual class: inhibitors; 310,000 tested, 0.63% active; calls by dose curve; tested in A549 cells; further: potency means the concentration at half of the fitted maximal effect; on the % scale 0 is the no-effect control and ±100 the full control effect; nearly all actives have a fitted effect of over 35% in size
Marburg entry inh – Marburg virus entry inhibition | Marburg virus pseudotyped entry inhibition, cell reporter | Potency, µM (titrated, usually from 37.8 µM), for the others: at the highest dose activity change, negative = inhibition, usual class: inhibitors | 300,000 tested, 1.8% active | AID 540276; calls by dose curve; tested in HEK293 cells; further: potency means the concentration at half of the fitted maximal effect; on the % scale 0 is the no-effect control and ±100 the full control effect
Shiga toxin inh – blocks Shiga toxin action in Vero cells. Vero cells, Shiga toxin protein synthesis inhibition reporter. inhibition, % at 38.7 µM. 290,000 tested, 9.2% active; in the data active means inhibition mostly above about 28%, no sharp cut-off; inactive means mostly below about 43%; further: 0% is about no effect
Cycloheximide cs – affects cycloheximide protein synthesis inhibition readout, counter-screen | 300,000 tested, 12% active | AID 2314 | cell reporter, cycloheximide protein synthesis inhibition counterscreen | max response, %; in the data active means max response mostly above about 13%, no sharp cut-off; inactive means mostly below about 14%; further: read at 38.3 µM for the half of the compounds with a filed dose; 0% is about no effect
VACV Venus inh – inhibitors of vaccinia virus (Venus reporter); 330,000 tested, 0.46% active; Vaccinia virus Venus reporter expression, fluorescence; Potency, µM (top dose mostly 36.5 µM), for inactives: at the highest dose activity change, negative = inhibition, hits mostly inhibitors; AID 720580; calls by dose curve; tested in A549 cells; further: potency means the concentration at half of the fitted maximal effect; on the % scale 0 is the no-effect control and ±100 the full control effect; nearly all actives have a fitted effect of over 30% in size
LASV entry inh – inhibitors of Lassa virus binding or cell entry; Lassa virus pseudotype entry inhibition, cell reporter; Potency, µM (titrated, usually from 37.9 µM), without a hit: at the top dose activity change, negative = inhibition, actives largely listed as inhibitors; 300,000 tested, 1.2% active; AID 540256; calls by dose curve; tested in HEK293 cells; further: potency means the concentration at half of the fitted maximal effect; on the % scale 0 is the no-effect control and ±100 the full control effect; nearly all actives have a fitted effect of over 50% in size
Starred values were filed as active, the others as inactive; i = inactive; ? = inconclusive; / = no result given; ! = not active in a repeat; [ ] = another dose, or the depositor's remark.

SMILES | Vaccinia mCherry | Marburg entry inh | Shiga toxin inh | Cycloheximide cs | VACV Venus inh | LASV entry inh
Cn1cc(Br)c(C(=O)NC(=S)Nc2ccc(S(N)(=O)=O)cc2)n1 | 0% | -7%[46.1 µM] | -9 | -4 | -5% | -19%
Cc1sc2ncnc(SCC(=O)NC(=O)NCc3ccco3)c2c1C | -9% | 5% | 23 | -2 | -11% | -12%
CSc1ccc(CNc2ccc(Cl)cc2)cc1 | -7% | 6% | 79* | 27* | -15% | -11%
Cc1ccc(CCNC(=O)CN(c2ccc(C(C)C)cc2)S(=O)(=O)c2c(C)nn(C)c2C)cc1 | -8% | 14%[46.1 µM] | / | / | -9% | ?
COCCCNC(=O)Nc1ccc(F)cc1F | -10% | 10%[46.1 µM] | 18 | 1 | -5% | 7%
COC(=O)c1ccc(CSc2nc3ccncc3n2Cc2ccc(F)cc2)cc1 | -9% | ? | / | / | -9% | /
COc1cccc(NC(=O)c2cnsn2)c1 | / | 24% | 140* | 44* | / | ?
O=C1c2ccccc2C(=O)N1/N=C/c1ccc(O)c(O)c1O | -2% | -13%[46.1 µM] | 55* | 24* | 12% | 0%
C=CCC1(CC=C)CCCN1C(=O)C1CCC(=O)N(CCc2ccc(OC)cc2)C1 (stereo unspecified) | / | / | 78* | 53* | / | /
C=CCN1CCc2cccc3c2[C@H]1Cc1ccc(O)c(O)c1-3 | ? | ? | -10 | 2 | -9% | ?
Cn1nccc1C(=O)OCC(=O)Nc1nc(-c2ccccc2)cs1 | / | ? | 54 | 24* | / | 3%
CC(O)(COc1ccccc1)c1ccc2c(c1)CN(Cc1ccc3nsnc3c1)CCO2 (stereo unspecified) | -12% | / | / | / | 6% | /
CN1CCc2cccc3c2C1Cc1ccc(O)c(O)c1-3 (stereo unspecified) | -14% | 16µM*! | 1 | -1 | -14% | 0%
CC1=CC(C/C(C)=C/COc2ccc3ccc(=O)oc3c2)OC1=O (stereo unspecified) | i | / | 24* | 16* | -11% | /
COc1ccc(N=Cc2c(O)c3ccccc3oc2=O)cc1 | / | -1% | 61* | 32* | / | /
Cc1ncc2c(c1CNC(=O)c1ccc3c(c1)OCO3)CCN(C(=O)c1cnsn1)C2 | -10% | / | / | / | -6% | /
NC(=O)c1ccsc1NC(=O)c1ccc(S(=O)(=O)N2CCCCC2)cc1 | -11% | / | 65* | 46* | -25% | /
CCN(CC)CCc1c(C)[nH]c(C(=O)OCc2ccccc2)c1C | i | 26µM* | -24 | -2 | -17% | -9%
Cc1cccn2c1nc(=S)n2C(=O)c1ccco1 | i | ? | 82* | 43* | -12% | ?
CO[C@H]1[C@H](NC(=O)c2ccco2)c2ccccc2C12CCN(Cc1cnc(N(C)C)s1)CC2 | -5% | / | / | / | -1% | /
COc1cc(Br)cc(/C=C/c2ccc3cccc(O)c3n2)c1OC | / | / | -2 | -3 | / | /
COc1ccc2oc3ccccc3c(=O)c2c1 | 7% | / | 14 | -3 | 15% | /
FC(F)(F)c1cnc(NNC(=S)Nc2ccccc2Cl)c(Cl)c1 | ? | ? | -9 | 0 | ? | ?
N/C(=N\OC(=O)c1ccco1)c1cccc([N+](=O)[O-])c1 | -2% | 11%[14.2 µM] | 121* | 48* | 0% | 17%
O=C(O)c1cccc(NC2=Nc3cccc4cccc2c34)c1 | / | / | 38* | 6.7* | / | /
SMILES | Vaccinia mCherry | Marburg entry inh | Shiga toxin inh | Cycloheximide cs | VACV Venus inh | LASV entry inh
Cc1nonc1C1CCCN1C(=O)c1cc(COc2ccc(F)cc2F)on1 (stereo unspecified) | -4% | -15%[46.1 µM] | 103* | 41* | -7% | -18%
CCOC(=O)c1csc(N/N=C2\CCCc3ccccc32)n1 | ? | / | 33* | 12* | -16% | /
CCOC(=O)/C(C#N)=c1/s/c(=C2\C=Cc3ccccc3N2CC)c(=O)n1CC | i | 11% | -20 | -2 | -3% | ?
CC(C)Cc1nc2cc(NS(=O)(=O)N(C)C)cc(C(=O)N3CCN(c4ccccc4)CC3)c2n1C | i | / | / | / | ? | /
CC1CC[C@@]2(OC1)OC1C(O)C3C4CC[C@H]5CC(O[C@@H]6O[C@@H](CO)[C@H](OC7OC(CO)C(O)C(OC8OCC(O)C(O)[C@H]8O)[C@@H]7O[C@@H]7OC(CO)[C@H](O)[C@@H](O[C@@H]8OC(CO)C(O)C(O)C8O)C7O)C(O)C6O)C(O)C[C@]5(C)C4CC[C@]3(C)C1C2C (stereo partly specified) | 7.9µM* | / | / | / | 8.9µM* | /
CC(=O)c1ccc(NC(=O)c2cc3c(=O)oc4ccc(C)cc4c3s2)cc1 | -2% | 4%[46.1 µM] | / | / | 2% | 1%[46.1 µM]
COC(=O)N1CCN(c2ccc(C)c(C)c2)CC1 | / | / | 65 | 23* | / | /
COC(=O)c1ccc(NC(=O)c2cc3sccc3n2C)cc1 | / | 0% | 122* | 40* | / | -10%
COCCN1C(=O)NC(c2cccc(F)c2)C(C(=O)OC)=C1C (stereo unspecified) | / | 1%[14.2 µM] | / | / | / | /
O=C(Cn1nnc2ccccc21)OCC(=O)c1ccc(Cl)cc1 | / | / | 3 | 2 | / | /
Cc1ccccc1Cn1ccc(NC(=O)c2nn3cccnc3c2Cl)n1 | -12% | -6%[46.1 µM] | 47 | 22* | 11% | 12%[46.1 µM]
O=C(Nc1ccc2c(c1)OCCO2)NC12CC3CC(CC(C3)C1)C2 | / | ? | 108* | 49* | / | -12%
CCC(=O)Nc1cccc(C2=NN(c3ccccc3)C(c3ccc(OC)cc3)C2)c1 (stereo unspecified) | / | / | -15 | 2 | / | /
CC(=O)OCCCNc1cc(Sc2nc3ccccc3s2)c2nonc2c1[N+](=O)[O-] | -3% | 20% | -7 | 2 | -2% | 4%
COc1ccc(C/C(C)=N/NC(=O)c2cccnc2)cc1 | 0% | 10% | 11 | 27* | -5% | 10%
c1ccc(-c2ccc(SCc3cccnc3)nn2)nc1 | 11µM* | -16%[46.1 µM] | 137* | 27* | ? | 11%
Cc1ccc(O)c(NC(=O)c2ccc3c(c2)C(=O)N(Cc2ccco2)C3=O)c1 | / | / | -12 | 15 | / | /
Cc1cc(=O)[nH]c(N/N=C/c2cccc(Br)c2)n1 | -13% | -5%[46.1 µM] | / | 15* | -11% | ?
CC(C)c1ccc(N(C(=O)c2csnn2)C(C(=O)NC(C)(C)C)c2ccncc2)cc1 (stereo unspecified) | 0% | 3% | 33 | 35* | -7% | -10%
Cc1nn(Cc2c(F)c(F)c(F)c(F)c2F)c(C)c1NC(=O)c1ccc(COc2ccccc2Cl)o1 | ? | ? | 21 | -3 | ? | ?

Screening data from PubChem.
